# Where “and” joins values, the source holds several entries; their conditions need not be identical. Identical values can stand only once. About 79,000 compounds went through this panel and 15% of them were active in at least one assay; those are over-represented in the sample as a whole. Values without a mark were called inactive. Calls of active or inactive are those of the source. Rule as the data show it: active = growth inhibition above about 70%; inactive = the rest.
# Assay: NCI Yeast Anticancer Drug Screen. Data for the mlh1 rad18 strain (AID 175)
# Conditions: S. cerevisiae mlh1 rad18 strain growth inhibition; at 50.0 µM; active compounds read high
# Method in brief: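 A repair-deficient yeast strain is exposed to test compound, and growth is scored relative to vehicle-treated controls.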
row,SMILES,growth inhibition
1,CC(C)N(CC(=O)c1ccc2cc(Cl)c3ccccc3c2c1)C(C)C,98.5% (active)
2,Cc1c(N2CCCC2)cc2c(c1NC(=O)c1ccccc1Cl)C(C)(C)CC2(C)C,80.2% (active)
3,CNc1ccc([N+](=O)[O-])cc1,10.3%
4,CC(C)(C)OC(=O)c1ccc(NCC2=C(Br)C(=O)C=CC2=O)cc1,89.5% (active)
5,CCN(CC)CCNc1ccc(C)c2oc3ccc(O)cc3c(=O)c12,95.8% (active)
6,CSc1ccccc1C(=O)O,-7.45% and -1.95% and -8.9%
7,CCS(=O)(=O)c1ccc(NC(=O)OC2CCCCCCC2)cc1,91.6% (active)
8,Cc1cc2c(c3c1C(=O)CC3)C(C)(C)CC2(C)C,6.05%
9,OC(c1ccccc1)C(O)c1ccccc1 (stereo not given),20.1% and 11.9% and 2.4%
10,Cc1ccc(S(=O)(=O)OCC(O)C(O)COS(=O)(=O)c2ccc(C)cc2)cc1 (stereo not given),26.1% and -1.9% and -2.9%
11,O=C(O)/C=C\c1cc2ccccc2c2ccccc12,98.6% (active)
12,CC[N+](C)(CC)CCC[n+]1c(-c2ccccc2)c2cc(N)ccc2c2ccc(N)cc21,82% (active)
13,Cn1nc2c(c(Cl)c1=O)Nc1ccccc1O2,-6.7%
14,COC(=O)CSc1nc2[nH]c(SC)c(C(N)=O)c2c(=O)n1-c1ccccc1,9.8%
15,O=S(=O)(Nc1ccc(Cl)cc1)c1ccccc1,45.5%

# Source: PubChem BioAssay (NCI)
